Structures can show the parent of a compound that is named as a salt.
Key:
Conditions in all cases: 20 µM
P. vulgatus RND KO = experiment: growth AUC normalised to DMSO control (median) (fraction of control); higher = less growth inhibition, active = hit call of the paper
Method in brief: (§1)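 Area under the growth curve, calculated by the trapezoidal rule up to entry into stationary phase, was normalised to vehicle wells on the same plate. Strains had been passaged twice overnight without oxygen and then grown in mGAM in 96-well plates from OD578 0.01, each with an approved-drug library compound at 20 μM in 1% DMSO. OD578 was read hourly over 24 h in an anaerobic incubator, and the median of three biological replicates is given.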

P. vulgatus WT = experiment: as above
Method in brief: as §1

[1] = system: S. enterica typhimurium WT; experiment: as above
Method in brief: as §1

[2] = system: S. enterica typhimurium tolC KO; experiment: as above
Method in brief: as §1

[3] = system: Haemophilus parainfluenzae; experiment: growth AUC normalised to DMSO control (fraction of control); higher = less growth inhibition, active = hit call of the paper
Method in brief: (§2)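 Pathogens were passaged twice under anaerobic conditions, then inoculated into pre-reduced mGAM plates at a starting OD578 of 0.01, with compound at 20 μM and 1% DMSO, and sealed with breathable membranes. For Haemophilus parainfluenzae, the medium was supplemented with hemin and NAD. OD578 was read every hour for 24 h in three biological replicates. Growth-curve AUC was calculated by the trapezoidal rule up to the exponential-to-stationary transition and normalised to DMSO controls on the same plate.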

[4] = system: Salmonella enterica typhimurium; experiment: as above
Method in brief: as §2

Shigella flexneri = experiment: as above
Method in brief: as §2

Vibrio cholerae = experiment: as above
Method in brief: as §2

[5] = system: Yersinia pseudotuberculosis; experiment: as above
Method in brief: as §2

Measured: growth AUC normalised to DMSO control
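Wherever growth AUC normalised to DMSO control (median) is given: active when median AUC fell below 0.1.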

CC(C)(C)NCC(O)c1ccccc1Cl (stereo unspecified) [Tulobuterol Hydrochloride]
inactive: P. vulgatus RND KO 1.01 | P. vulgatus WT 1 | [1] 0.995 | [2] 0.989

O=c1[nH]c2ccccc2n1CCCN1CCC(n2c(=O)[nH]c3cc(Cl)ccc32)CC1 [Domperidone]
inactive: [3] 1.02 | [4] 1.01 | Shigella flexneri 0.985 | Vibrio cholerae 1.03 | [5] 1 | P. vulgatus RND KO 1 | P. vulgatus WT 1 | [1] 1 | [2] 0.979

C=C1C[C@@H]2[C@H](CC[C@]3(C)C(=O)CC[C@@H]23)[C@@]2(C)C=CC(=O)C=C12 [Exemestane]
inactive: [3] 0.967 | [4] 0.985 | Shigella flexneri 0.953 | Vibrio cholerae 0.964 | [5] 1 | P. vulgatus RND KO 0.978 | P. vulgatus WT 0.969 | [1] 0.996 | [2] 0.935

NC(=O)CN1CC(O)CC1=O (stereo unspecified) [Oxiracetam]
inactive: P. vulgatus RND KO 1.02 | P. vulgatus WT 1.03 | [1] 1 | [2] 0.955

C[C@]12CC[C@H](O)CC1=CC[C@@H]1[C@@H]2CC[C@]2(C)C(=O)CC[C@@H]12 [Prasterone]
inactive: P. vulgatus RND KO 0.995 | P. vulgatus WT 0.994 | [1] 1.01 | [2] 0.942

N#Cc1nn(-c2c(Cl)cc(C(F)(F)F)cc2Cl)c(N)c1[S+]([O-])C(F)(F)F (stereo unspecified) [Fipronil]
inactive: P. vulgatus RND KO 0.985 | P. vulgatus WT 0.906 | [1] 1.01 | [2] 0.903

C=C(C)[C@@H]1[C@H]2OC(=O)[C@@H]1[C@]1(O)C[C@H]3O[C@]34C(=O)O[C@H]2[C@]14C [Picrotoxinin]
inactive: [3] 1 | [4] 1 | Shigella flexneri 0.96 | Vibrio cholerae 1 | [5] 0.997 | P. vulgatus RND KO 1.03 | P. vulgatus WT 1.03 | [1] 1.02 | [2] 1.02

CN1[C@@H]2C[C@@H](OC(=O)[C@H](CO)c3ccccc3)C[C@H]1[C@@H]1O[C@@H]12 [Scopolamine hydrochloride]
inactive: [3] 1.06 | [4] 1.03 | Shigella flexneri 1.06 | Vibrio cholerae 1.06 | [5] 1.03 | P. vulgatus RND KO 1.03 | P. vulgatus WT 1.05 | [1] 1 | [2] 1.01

NC(=O)OCCCc1ccccc1 [Phenprobamate]
inactive: P. vulgatus RND KO 1.01 | P. vulgatus WT 1.02 | [1] 0.989 | [2] 0.991

CCC1(C2=NCCN2)Cc2ccccc2O1 (stereo unspecified) [Efaroxan hydrochloride]
inactive: P. vulgatus RND KO 1.02 | P. vulgatus WT 1.03 | [1] 0.997 | [2] 0.999

NC(=O)CN1CCCC1=O [Piracetam]
inactive: [3] 0.975 | [4] 0.991 | Shigella flexneri 0.957 | Vibrio cholerae 0.992 | [5] 0.993 | P. vulgatus RND KO 0.989 | P. vulgatus WT 0.982 | [1] 0.984 | [2] 0.996

Cc1cccc(C)c1NC(=O)CN1CCCC1=O [Nefiracetam]
inactive: P. vulgatus RND KO 1.01 | P. vulgatus WT 1.01 | [1] 1 | [2] 1

CC(C)=CC1C(C(=O)OCc2cccc(Oc3ccccc3)c2)C1(C)C (stereo unspecified) [Phenothrin]
inactive: P. vulgatus RND KO 1.01 | P. vulgatus WT 1.01 | [1] 0.998 | [2] 1.01

Nc1nc(N)nc(NC2CC2)n1 [Cyromazine]
inactive: P. vulgatus RND KO 0.998 | P. vulgatus WT 1.01 | [1] 1 | [2] 0.988

Reference: the supplement of paper PMC12350171
